Screening results deposited in PubChem by SRMLSC.
Spn PMK inh: S. pneumoniae PMK inhibition; actives 0.49% (n = 65,000); AID 539; purified PMK, PK/LDH-coupled NADH absorbance 340 nm; inhibition, % at 10 µM;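 active means top-ranked compounds by inhibition in the single 10 µM screen, taking a fixed number of the strongest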;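 further: 0% = full reaction with DMSO carrier and 100% = background rate without enzyme reaction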
MK inhibit: S. pneumoniae mevalonate kinase inhibition | purified MK, PK/LDH-coupled NADH absorbance 340 nm | inhibition, % at 10 µM | actives 0.48% (n = 65,000);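 active means ranked among the strongest by inhibition in the single 10 µM screen, a fixed top-ranked set picked for dose follow-up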
Spn DPM-DC inh: inhibitors of Streptococcus pneumoniae diphosphomevalonate decarboxylase. actives 0.49% (n = 65,000). calls only at 10 µM. purified DPM-DC, PK/LDH coupled NADH fluorescence;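 active means the 320 compounds with the highest percent inhibition in the single-dose primary screen, excluding strongly autofluorescent ones, cut at about 32% in these data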;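 further: kinetic rate of NADH fluorescence loss reporting ADP formed by the decarboxylase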
Abs 340nm: absorbance at 340 nm | compound absorbance at 340 nm, fold over control | fold change at 10 µM | 65,000 tested, under 10 active | AID 708;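 active means at 10 µM dose, initial 340 nm absorbance at least 2 fold that of control wells; inactive means change under 2 fold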;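 further: initial absorbance extrapolated from kinetic A340 decline of NADH oxidation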
NADH enzymes: blocks coupling enzymes of NAD/NADH assays; coupled PK/LDH NADH assays, four targets; IC50, µM (top dose mostly 10 µM), without a hit: top-dose inhibition; actives 0.02% (n = 65,000); AID 774;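 active means single-dose screening hits from any of four coupled enzyme assays that gave an IC50 when retested across doses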;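 further: the DPM-DC format reads NADH fluorescence rather than 340 nm absorbance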
Autofluor 339: intrinsic fluorescence of library compounds, ex339/em460 – biochemical, MLSMR library, data from DPM-DC assay, artefact control, profiling panel; compound autofluorescence, ex339/em460 nm, NADH buffer; active compounds read high; 1 = no-compound wells, NADH background; fluorescence fold increase at 10 µM; actives 5.5% (n = 65,000); AID 709;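 active means at 10 µM, mean starting fluorescence two-fold or more over control wells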;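 further: signal is the first read of a kinetic run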
* marks the source's active call; other numbers are inactive results; i = inactive; nt = not tested or not shown; + = active, no number. In the library only some 6.5% were active in any assay of this set; here they are far more common.

SMILES	Spn PMK inh	MK inhibit	Spn DPM-DC inh	Abs 340nm	NADH enzymes	Autofluor 339
Clc1cccc(Nc2ncnc3c2cnn3-c2ccccc2)c1	6.0	1.0	i	1.04	2.0%	2.12*
Cc1cc(C)nc(N2CCC(C(=O)Nc3ccc(Oc4ccccc4)cc3)CC2)n1	18.0	4.0	i	1	3.0%	1.02
COc1ccc(S(=O)(=O)C(C#N)c2nc3ccccc3nc2N2CCCCC2)cc1 (stereo not given)	0.0	12.0	i	1.09	11.0%	1.76
CCOC(=O)Cc1cnc(NC(=O)NC(C(=O)OCC)(c2ccccc2)C(F)(F)F)s1 (stereo not given)	8.0	7.0	i	1.04	5.0%	1.11
CCN(CC)CCNC(=O)c1ccccc1N	5.0	0.0	nt	1.01	3.0%	2.31*
Cc1cc2ccccc2c(=O)[nH]1	11.0	0.0	i	1.05	6.0%	1.66
CCc1ccccc1NC(=O)CSC1=C(C#N)C(c2ccc3c(c2)OCO3)C2=C(CCCC2=O)N1 (stereo not given)	4.0	8.0	i	1.05	4.0%	1.18
N#Cc1c(C(F)(F)F)cc(C2CC2)[nH]c1=O	7.0	3.0	nt	1.08	5.0%	2.15*
COc1ccc(C2C(C#N)=C(N)Oc3n[nH]c(C)c32)cc1Cn1nnc2ccccc21 (stereo not given)	24.0	14.0	i	1.05	13.0%	1.12
CCn1nnnc1NCc1cccn1C	6.0	10.0	i	0.97	3.0%	0.99
Cc1ccc2c(N)c(C)ccc2c1	11.0	9.0	nt	1.04	10.0%	3.7*
Cc1ccc(C2C(C#N)=C(N)Oc3c2sc2ccccc32)o1 (stereo not given)	5.0	18.0	i	1.03	12.0%	1.59
Cc1ccc2oc(=O)c3cnn(CC(=O)N(CCCN4CCOCC4)Cc4ccco4)c3c2c1	0.0	1.0	i	1.03	1.0%	1.13
CCOC(=O)c1cc2sc(C)cc2n1CC(=O)N1CCN(C(=O)c2ccco2)CC1	17.0	42.0*	i	1.03	20.0%	1.11
O=C(Nc1nc2c(ccc3ccccc32)s1)c1ccco1	3.0	0.0	i	1.14	3.0%	2.8*
COc1ccc2[nH]c(=O)c(CN(Cc3ccccc3OC)Cc3nnnn3CC3CCCO3)cc2c1 (stereo not given)	7.0	3.0	i	1.09	11.0%	2.26*
COc1cc(OC)c(N2CC34C=CC(O3)C(C(=O)O)C4C2=O)cc1Cl (stereo not given)	0.0	8.0	i	1.02	3.0%	1.07
O=C1NCCCC1C(=O)Nc1ccccn1 (stereo not given)	13.0	9.0	i	1.01	8.0%	1.15
C=C(Cl)COc1ccc2c(C)cc(=O)oc2c1	6.0	11.0	i	1.03	7.0%	1.7
COc1ccc2cc3cc(C(=O)NCc4ccc5c(c4)OCO5)oc3nc2c1	11.0	0.0	nt	1.03	6.0%	5.07*
COc1ccc(NC(=O)c2oc3cc(C)c(C)cc3c2C)c(OC)c1	4.0	4.0	nt	1.1	4.0%	3.83*
CC(C)CC(=O)Nc1ccc2oc(-c3ccncc3)nc2c1	16.0	6.0	nt	1.04	11.0%	3.72*
N#CCSc1n[nH]c2nc3c(c(=O)n12)C1(CCCC1)Cc1ccccc1-3	0.0	8.0	nt	1.06	4.0%	2.25*
COc1ccc(C(O)P(=O)(OC2CCCCC2)c2ccc(N(C)C)cc2)cc1OC (stereo not given)	13.0	8.0	i	0.99	7.0%	1.1
COc1ccc(-c2csc(N(CC3CCCO3)C(=O)c3ccco3)n2)cc1 (stereo not given)	3.0	12.0	i	1.05	5.0%	2.67*
SMILES	Spn PMK inh	MK inhibit	Spn DPM-DC inh	Abs 340nm	NADH enzymes	Autofluor 339
Cc1n[nH]c(=S)n(/N=C/c2ccccn2)c1=O	43.0*	11.0	i	1.05	23.0%	1.11
Cn1c(NC(=O)c2ccc(Br)o2)cc(=O)n(C)c1=O	0.0	0.0	i	1.19	3.0%	0.99
COc1cc2c(cc1OC)C(C(=O)Nc1ccc3c(c1)OCCO3)C(c1cccnc1)N(C)C2=O (stereo not given)	0.0	16.0	i	1.04	5.0%	1.11
O=S1(=O)c2cccc3cccc(c23)N1Cc1ccc(-c2nnco2)cc1	19.0	0.0	i	1.01	12.0%	2.84*
Cc1cc(Nc2ccc(F)c(Cl)c2)n2nc(C)nc2n1	8.0	12.0	i	1.07	7.0%	1.11
O=c1cc(CSc2nnc(COc3ccccc3Cl)o2)nc2sccn12	19.0	0.0	i	1.04	7.0%	1
CCn1c(SCC(=O)NC2CCCCC2)nnc1-c1cccs1	10.0	11.0	i	0.98	7.0%	1.09
CC(=O)OC(Cn1ccnc1)c1ccccc1 (stereo not given)	5.0	11.0	i	1.02	5.0%	1
COc1ccccc1Oc1coc2c(CN3CCN(C)CC3)c(O)ccc2c1=O	11.0	4.0	nt	1.02	3.0%	3.03*
Cn1c(=O)c2nc(-c3ccccc3)oc2c2ccccc21	8.0	2.0	nt	1.05	5.0%	5.01*
CCOC(=O)N1CCN(C(=O)COc2ccc3c(c2)C(=O)CC2(CCN(C(C)=O)CC2)O3)CC1	14.0	0.0	nt	1.02	7.0%	5.05*
COc1ccc(CC(=O)Nc2cccc(-c3nnc(-c4ccco4)o3)c2)cc1	8.0	0.0	i	1.02	3.0%	1.14
COc1ccccc1N1CCN(C(=O)CN(c2cc(C)cc(C)c2)S(C)(=O)=O)CC1	0.0	4.0	i	1.06	1.0%	1.11
CSCCC(NC(C)=O)C(=O)Oc1ccc2c3c(c(=O)oc2c1)CCCC3 (stereo not given)	0.0	0.0	nt	1.09	0.0%	2.14*
Nn1c(Nc2ccccc2)nc2ccccc2c1=O	5.0	4.0	i	1.01	3.0%	1.08
Cc1cc(=O)oc2cc3c(cc12)OCCO3	0.0	4.0	nt	1.09	2.0%	3.64*
Cc1[nH]nc2c1C(c1ccccc1)C1=C(CC(C)(C)CC1=O)N2 (stereo not given)	14.0	8.0	nt	1.14	11.0%	4.37*
Nc1c(C(=O)NC2CCCC2)sc2nc(-c3cccs3)ccc12	5.0	5.0	+	1.05	17.0%	2.75*
O=C(Nc1cccnc1)c1coc(=O)c2ccccc12	11.0	5.0	i	1.01	10.0%	1.5
CC(C)CNC(=O)COc1ccc2c3c(c(=O)oc2c1)CCC3	15.0	3.0	+	1.06	19.0%	2.04*
COc1ccc(C(=O)NCc2cn3c(C)csc3n2)cc1OC	4.0	3.0	+	1	36.0%	1.12
CCN(CC)c1nc(N)c2c(N)nc3c(c2c1C#N)CC(c1ccccc1)O3 (stereo not given)	14.0	6.0	nt	1.08	10.0%	2.1*
CCn1c(SCC(=O)Nc2ccc(Cl)cc2)nnc1C1CC1	58.0*	4.0	i	0.99	9.0%	1.03
CCc1nc(N2CCCC2)c(C#N)c2c1CCCC2	12.0	0.0	i	0.93	4.0%	1.62
O=C(Nc1c(C(=O)N2CCOCC2)cnn1-c1ccccc1)c1ccco1	13.0	1.0	i	1.01	5.0%	1.12
